In the library only some 3.4% were active in any assay of this set; here they are far more common.
MITF act = increases MITF-driven TRPM1 promoter luciferase signal | 0.75% of 300,000 active | AID 588334 | SK-MEL-5 TRPM1-promoter luciferase, 24 h; % of positive control, neutral wells = 0 | activation, % at 12.5 µM;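 active = mean activation of at least 80% with every replicate also reaching 80%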
Wnt bcat act = activators of Wnt/beta-catenin signaling; Wnt/beta-catenin reporter cell assay, activator, plate reader; activation, % at 9.35 µM; 1.2% of 300,000 active; AID 743398; in the data active = activation above about 30%, passing the limit was not always enough
esBAF inh = SWI/SNF esBAF complex inhibition; mouse ES cells, Bmi1-luciferase knock-in reporter, 24 h; 100% = twice the neutral-well signal; reporter increase, % at 12.5 µM; 2% of 350,000 active; in the data active = activation above about 40%;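 note: a rise in the Bmi1 reporter signal indicates esBAF inhibition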
miR-122 sensor = blocks miR-122 activity in Huh7 sensor cells; Huh7 miR-122 Renilla luciferase sensor, 48 h; neutral wells = 0, positive control = 100; activation (reporter increase), % at 12.5 µM; 0.3% of 340,000 active; AID 602342;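 active = mean replicate activation score at least 90 and every replicate individually at or above 90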;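 note: higher luciferase means less miR-122 activity so hits act as miR-122 inhibitors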
Env fusion inh = inhibitors of HIV Env-mediated cell fusion; HeLa-JRFL Env/CEM21 cell fusion, luciferase; inhibition, % at 12.3 µM; 1.1% of 360,000 active; AID 651610;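 active = mean replicate inhibition score of at least 50 and every replicate individually at or above 50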
Each line names hits and unclear results; the compound was inactive in the other large screens.

COc1cccc(C(=O)Nc2ccc(NC(=O)c3ccco3)nc2)c1	MITF act 93, esBAF inh 59 (no result: Wnt bcat act, Env fusion inh)
O=C(NNc1nc2cc3c(cc2s1)OCO3)c1cccc(F)c1	esBAF inh 47
CN(C)/C=C(\C#N)C(=O)Nc1ccc(F)cc1	none (no result: Wnt bcat act, Env fusion inh)
Cc1ccc2c(c1)-c1c(ssc1=S)C(C)(C)N2C(=O)c1ccco1	Env fusion inh 56.7
Cn1cccc1C(=O)OCC(=O)N1CCc2ccccc21	MITF act 100, Wnt bcat act 53 (no result: Env fusion inh)
C[C@H](CO)N1C[C@H](C)[C@@H](CN(C)S(=O)(=O)c2ccccc2)Oc2ccc(NC(=O)Cc3cn(C)c4ccccc34)cc2CC1=O	none (no result: MITF act, Wnt bcat act)
CCn1c(C)nc2cc(C(=O)N/N=C/c3cccc(O)c3O)ccc21	Wnt bcat act 41 (no result: esBAF inh)
CC(=O)Nc1ccc(-c2csc(Nc3cccc(C)n3)n2)cc1	MITF act 87, Wnt bcat act 48 (no result: esBAF inh)
CCOc1ccc(N(C)S(=O)(=O)c2ccc(C)c(C(=O)OCC(=O)c3c[nH]c4ccccc34)c2)cc1	Env fusion inh 58 (no result: esBAF inh, miR-122 sensor)
O=C(O)c1ccc(N/N=C/c2ccncc2)cc1	none (no result: esBAF inh, miR-122 sensor)
Cc1ccccc1NC(=O)c1cccc(S(=O)(=O)N2CCCCC2)c1	none
c1csc(-c2nc3ccccc3s2)c1	esBAF inh 47
Cc1ccn2cc(C(=O)Nc3ccc4c(c3)OCCO4)nc2c1	none
O=C(Nc1ccc(F)c(Cl)c1)c1cc(C2CCCN(C(=O)CCc3ccccc3)C2)on1 (stereo unspecified)	esBAF inh 47 (no result: MITF act)
CC(C)OC(=O)n1c(=S)oc2ccccc21	none (no result: Wnt bcat act, Env fusion inh)
CC1CC(C)CN(S(=O)(=O)c2ccc(Oc3ccc([N+](=O)[O-])cc3)cc2)C1 (stereo unspecified)	Env fusion inh 56.3 (no result: Wnt bcat act, esBAF inh)
Cc1ccc(S(=O)(=O)Nc2ccccc2-c2ccccc2)cc1	miR-122 sensor 161
CN(C)C(=O)c1cccc(-c2ccc([C@H]3[C@@H](CO)N4CCCCN(C(=O)C5CCC5)C[C@@H]34)cc2)c1	none (no result: MITF act, Wnt bcat act, esBAF inh, Env fusion inh)
Cc1ccc(/C=C/C(=O)NCc2cccs2)c(C)c1	none (no result: esBAF inh, miR-122 sensor)
CCC(=NC(C)c1ccccc1)c1c(O)n(C)c(=O)n(C)c1=O (stereo unspecified)	Env fusion inh 60.2 (no result: Wnt bcat act)
C[C@@H](NC(=O)C[C@@H]1C[C@H]2c3cc(NC(=O)C4CCC4)ccc3O[C@H]2[C@H](CO)O1)c1ccccc1	none (no result: MITF act, Wnt bcat act, Env fusion inh)
O=C(N/N=C/c1ccc(OC(=O)c2ccccc2Cl)cc1)c1ccccn1	MITF act 96 (no result: Wnt bcat act, esBAF inh, Env fusion inh)
COc1ccccc1C(=O)Nc1cccc(SC)c1	none (no result: esBAF inh, miR-122 sensor)
COc1cccc(-c2ncc3ccccn23)c1	esBAF inh 51.7 (no result: Env fusion inh)
Cc1ccccc1CSCC(=O)Nc1ccccc1F	esBAF inh 48 (no result: MITF act)
O=C(CSc1nc(O)cc(=O)n1-c1ccccc1)Nc1nc2ccccc2s1	Env fusion inh 66.6 (no result: MITF act, esBAF inh)
O=C(C1CC1)N1CC[C@@H]2[C@@H](CO)Nc3ccc(Br)cc3[C@@H]21	none (no result: MITF act, Wnt bcat act, Env fusion inh)
CCOC(=O)c1c(C)c(C(=O)N2CCN(c3cccc(Cl)c3)CC2)c(C)n1C	Env fusion inh 57 (no result: Wnt bcat act)
CC(C)NC(=O)N(C)C[C@@H]1OCCCC[C@@H](C)Oc2ccc(NS(=O)(=O)c3ccc(F)cc3)cc2C(=O)N([C@@H](C)CO)C[C@@H]1C	none (no result: MITF act, Wnt bcat act)
COc1ccccc1-c1ccc2c(c1)O[C@@H](CN(C)S(=O)(=O)c1ccc(F)cc1)[C@@H](C)CN([C@H](C)CO)S2(=O)=O	none (no result: MITF act, Wnt bcat act, Env fusion inh)
O=C(Nc1ccccc1)c1cc(C2CCCCN2S(=O)(=O)c2cccs2)on1 (stereo unspecified)	esBAF inh 82 (no result: MITF act)
O=C(Nc1ncc(Cc2ccccc2Cl)s1)C1CCCO1 (stereo unspecified)	esBAF inh 71.4
O=C(O)c1ccc(Oc2ccc(C(F)(F)F)cn2)cc1	none (no result: esBAF inh)
COc1cccc(NC(=O)CC(C)=O)c1	none
COc1nc(Nc2ccc(O)cc2)nc(OC(C(F)(F)F)C(F)(F)F)n1	none (no result: Wnt bcat act)
c1cncc(C2Nc3ccccc3-c3nc4ccccc4n32)c1 (stereo unspecified)	esBAF inh 59 (no result: Env fusion inh)
CCCNC(=O)[C@H]1[C@H](CO)[C@H]2Cn3c(ccc(-c4ccccc4OC)c3=O)[C@H]2N1CC	none (no result: MITF act, Wnt bcat act, Env fusion inh)
COc1ccc(NC(=O)N(C)C[C@@H]2OCc3cn(nn3)CCCC(=O)N([C@@H](C)CO)C[C@@H]2C)c(OC)c1	none (no result: MITF act, Wnt bcat act, Env fusion inh)
COC(=O)Nc1nnc(-c2ccncc2)s1	none (no result: Wnt bcat act)
CCCn1c(SCC(=O)Nc2nc3ccccc3s2)nc2c1c(=O)n(C)c(=O)n2C	Env fusion inh 63.6 (no result: Wnt bcat act)
COCCCn1c(SCC(=O)Nc2ccc(C(C)=O)cc2)nc2ccccc2c1=O	esBAF inh 66 (no result: MITF act, Wnt bcat act)
O=C(Nc1ccc(Cl)cn1)C1CCCN1S(=O)(=O)c1ccc(Cl)cc1 (stereo unspecified)	none (no result: Wnt bcat act, Env fusion inh)
C[C@@H]1CN([C@H](C)CO)S(=O)(=O)c2ccc(C#CC3CC3)cc2O[C@@H]1CN(C)C(=O)c1ccccn1	none (no result: MITF act, Wnt bcat act)
CC(C)Sc1ccc(C(=O)Nc2ccc(F)cc2F)cn1	MITF act inconclusive, Wnt bcat act 49.4 (no result: esBAF inh, miR-122 sensor)
COCCNC(=O)c1cccc2c(-c3cccc(C(N)=O)c3)coc12	none (no result: MITF act)
C[C@H](CO)N1C[C@H](C)[C@@H](CN(C)S(=O)(=O)c2ccccc2)Oc2c(NC(=O)C3CCOCC3)cccc2C1=O	none (no result: MITF act, Wnt bcat act, Env fusion inh)
CCCc1ccc(-c2csc(NC(=O)C3=COCCO3)n2)cc1	esBAF inh 64.6
C[C@@H]1CCCCO[C@@H](CN(C)C(=O)Nc2cccc3ccccc23)[C@H](C)CN([C@@H](C)CO)C(=O)c2cc(NS(=O)(=O)c3cn(C)cn3)ccc2O1	none (no result: MITF act, Wnt bcat act)
O=C(N[C@H]1CC[C@@H](CCNS(=O)(=O)c2ccccc2)O[C@@H]1CO)c1cccnc1	none (no result: MITF act, Wnt bcat act, miR-122 sensor)
c1ccc(-c2ccc(OCCOCCn3cncn3)cc2)cc1	esBAF inh 62 (no result: Wnt bcat act, Env fusion inh)
CNC(=O)C[C@@H]1CC[C@@H]2[C@H](COc3ccc(NC(=O)Nc4cc(C)cc(C)c4)cc3C(=O)N2C)O1	none (no result: MITF act, Wnt bcat act)
N#Cc1cc2c(nc1SCc1ccccc1)CCCC2	none (no result: esBAF inh, miR-122 sensor)
O=C(N=Nc1c(O)[nH]c2ccc(Br)cc12)c1ccco1	Wnt bcat act 36, esBAF inh 60 (no result: MITF act)
Cc1ccc(C(=O)Cn2nnc3ccccc32)cc1C	MITF act 110, Wnt bcat act 47
S=C1NCCc2ccc(Cl)cc2C1c1ccccc1Cl (stereo unspecified)	none (no result: Wnt bcat act)
CC1CCc2c(sc(/N=C/N(C)C)c2C#N)C1 (stereo unspecified)	Wnt bcat act 39 (no result: esBAF inh)
Oc1nc(Nc2cccc(Cl)c2)sc1/C=C1\C=Nc2ccccc21	none (no result: esBAF inh)
COC(=O)C[C@@H]1CC[C@@H](NC(=O)c2ccccc2)[C@@H](CO)O1	none (no result: MITF act, Wnt bcat act, miR-122 sensor)
C[C@H]1CN([C@@H](C)CO)C(=O)c2cc(NC(=O)Nc3cccc4ccccc34)ccc2O[C@H]1CN(C)C(=O)Nc1ccc(C(F)(F)F)cc1	none (no result: MITF act, Wnt bcat act, Env fusion inh)
O=C(NCCc1ccccc1)C1CCN(S(=O)(=O)N2CCCCC2)CC1	none
O=C(c1cc(-c2ccccc2Cl)nc2ccccc12)N1CCC1	none (no result: esBAF inh, miR-122 sensor)
